Assay results reported in PubChem BioAssay (NCATS).
Results filed as inconclusive are left out. Where a call stands in place of a potency, no number is given. Activity calls are given as the source filed them. Unless noted, the call rests on the fitted dose curve; in most records, active means well fitted curve in the direction sought with a large enough effect; inconclusive means small, poorly fitted or top-dose-only effect, or another doubt; inactive means no such curve, though single readings can be large; an effect the other way counts as inactive or inconclusive.

Columns and labels:
[1] = target: Chromobox protein homolog 1 (Homo sapiens) (UniProt P83916); test: qHTS Validation Assay for Inhibitors of HP1-beta Chromodomain Interactions with Methylated Histone Tails (AID 488953); further: nearly all actives have a fitted effect of over 50% in size; further: potency means the concentration at half of the fitted maximal effect
Method in brief: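 Disruption of preformed HP1-beta:H3K9me3 peptide complexes (both 50 nM, PBS pH 7.4 with 0.01% Tween-20) is measured by AlphaScreen after 30 min compound exposure at room temperature, using streptavidin donor and nickel chelate acceptor beads at 10 ug/mL final.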

[2] = target: Transient receptor potential cation channel subfamily V member 1 (Homo sapiens) (UniProt Q8NER1); test: HTS Assay for Compounds that Act as Enhancers of the Vanilloid Receptor 1 (AID 488979)
Method in brief: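 TRPV1 cells loaded with Fluo-8 calcium dye; compound added and Ca2+ signal (ex 480/em 520 nm) followed 3 min, then capsaicin at EC20 added and read 2 more min to detect enhancement.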

[3] = target: Thyrotropin receptor (Homo sapiens) (UniProt P16473); test: qHTS Assay for Antagonists of the Thyroid Stimulating Hormone Receptor (AID 488980); further: series mostly up to about 58 µM
Method in brief: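 Inhibition of TSH-stimulated cAMP accumulation was quantified by homogeneous time-resolved FRET in TSHR-transfected HEK293 cells. Agonist: TSH, 4 nM final (EC80).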

[4] = target: D(1A) dopamine receptor (Homo sapiens) (UniProt P21728); test: HTS Assay for Allosteric Agonists of the Human D1 Dopamine Receptor: Primary Screen for Agonists (AID 488981)
Method in brief: (§1)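 Tetracycline-induced HEK293 Trex D1 cells with forced coupling to calcium, loaded with no-wash calcium dye; kinetic fluorescence read 180 s after compound addition for agonism, then a further 180 s after an EC20 dopamine challenge for potentiation.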

[5] = target: D(1A) dopamine receptor (Homo sapiens) (UniProt P21728); test: HTS Assay for Allosteric Agonists of the Human D1 Dopamine Receptor: Primary Screen for Potentiators (AID 488982)
Method in brief: as §1

[6] = target: D(1A) dopamine receptor (Homo sapiens) (UniProt P21728); test: HTS Assay for Allosteric Agonists of the Human D1 Dopamine Receptor: Primary Screen for Antagonists (AID 488983);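 further: calcium flux response to an EC80 dopamine challenge measured with no-wash dye; nearly all actives have a fitted effect of over 65% in size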
Method in brief: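 Kinetic fluorescence at 1 cycle/sec tracked intracellular calcium in force-coupled, tetracycline-inducible HEK293 T-REx D1 cells. Loss of response to an EC80 dopamine dose, given 180 s after compound, marked antagonists.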

[7] = Validation screen for small molecules that induce genotoxicity in human embryonic kidney (HEK293T) cells expressing luciferase-tagged ELG1 (AID 493106)
Method in brief: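 Cells were dispensed at 2,000 per well, then 23 nL compound or DMSO was pinned in. After 16 hr at 37 °C and 5% CO2, ONE-Glo reagent was added. Luciferase activity was measured following 30 min at room temperature.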

[8] = target: ATPase family AAA domain-containing protein 5 (Homo sapiens) (UniProt Q96QE3); test: Validation screen for small molecules that inhibit ELG1-dependent DNA repair in human embryonic kidney (HEK293T) cells expressing luciferase-tagged ELG1 (AID 493107);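 further: cells co-treated with the DNA-damaging agent 5-fluorouridine alongside compound; series mostly up to about 46 µM; inhibitors lower the ELG1-luciferase luminescence signal; nearly all actives have a fitted effect of over 70% in size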
Method in brief: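 Cells are dispensed in 1536-well format, then 5-fluorouridine and compound are pinned in. After a 16 hr incubation at 37 °C and 5% CO2, ONE-Glo is added and luciferase measured on a CCD imager.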

[9] = target: Thyrotropin-releasing hormone receptor (Homo sapiens) (UniProt P34981); test: qHTS for Small Molecule Agonists and Allosteric Enhancers of Human TRH Receptor: Validation Screen for Agonists (AID 493127;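 active means calcium activation more than 3 SD above the typical response in the agonist read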;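 further: intracellular calcium rise by fluo-8 fluorescence before TRH EC20 addition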); settings: TRH receptor agonist cell assay; at 2 µM; stronger effect = higher value
Method in brief: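 Compounds are added by online pintool to dye-loaded TRHR cells while fluorescence is recorded every second. A rise in calcium signal during the agonist read marks activation; a later 10 nM TRH addition (EC20) serves the separate enhancer mode.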

[10] = Nrf2 qHTS screen for inhibitors: Validation (AID 493153; active means well fitted inhibition curve with a large enough effect in the main read-out, with a control signal flat, not every such curve was filed as active); settings: Potency: luciferase luminescence; viability change: measured here: cytotoxicity max response
Method in brief: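 A549 ARE_Fluc, 5% FBS OPTI-MEM; cpd titration, 18-24 h, 37°C/5% CO2. Read 1: CellTiter-Fluor (Ex 405/Em 525), cytotox. Read 2: luciferase lum, Nrf2 activity.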

[11] = qHTS for Inhibitors of Cell Surface uPA Generation: Validation Assay (AID 493164);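 further: RAW 264.7 macrophage cells exposed to compound for 18 h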
Method in brief: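 ATP-Lite luminescence read-out: ATP remains high when uPA activity-dependent LF translocation into the cytoplasm is blocked. RAW 264.7 cells, 18 h compound exposure at 37 C; 7-point titration, 2.45 nM to 38.3 uM final.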

[12] = target: Galactokinase (Homo sapiens) (UniProt P51570); test: qHTS Validation Assay for Inhibitors of Human Galactokinase (GALK) (AID 493189)
Method in brief: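 Enzyme activity is inferred from ATP consumption: human GALK phosphorylates galactose (100 uM) using 35 uM ATP for 1 h at room temperature, and luciferase-based Kinase-Glo Plus reports unconsumed ATP.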

[13] = target: Peptidyl-prolyl cis-trans isomerase NIMA-interacting 1 (Homo sapiens) (UniProt Q13526); test: qHTS Validation Assay to Find Inhibitors of Pin1 (AID 504536; active means well fitted inhibition curve with a large enough effect in the polarisation, with a control signal flat, not every such curve was filed as active; the % refers to the polarisation; further: potency means the concentration at half of the fitted maximal effect)
Method in brief: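 Fluorescence polarization competition: compounds (titration) displace HiFluor-488-labeled Pin1-1b peptide from Pin1 (0.3 uM final) in pH 7.5 HEPES buffer with DTT, 10 min at room temperature; %Activity normalized to no-enzyme wells, curves fitted.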

[14] = target: Phosphoglycerate kinase, glycosomal (Trypanosoma brucei brucei) (UniProt P07378); test: qHTS Validation Assay to Find Inhibitors of Phosphoglycerate Kinase (AID 504547); further: potency means the concentration at half of the fitted maximal effect
Method in brief: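 Compounds are pinned into the substrate/PGK mixture, and GAPDH (100nM final) is added to start the reaction by producing 1,3-BPG. After 60 minutes at room temperature, Kinase-Glo Plus is added and luminescence is measured 10 minutes later.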

[15] = target: phosphoglycerate mutase (Leishmania major) (UniProt Q4Q090); test: qHTS Validation Assay to Find Inhibitors of Phosphoglycerate Mutase (AID 504548); settings: Potency: inhibition qHTS; further: series mostly up to about 58 µM
Method in brief: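 Lm PGAM 1.25nM final; 100 mM TEA pH 7.6, 5 mM MgCl2, 0.01% Tween-20; 45 min RT; Kinase-GloPlus, 10 min; end-point luminescence. Enzyme-free wells as negative controls.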

[16] = target: Tyrosyl-DNA phosphodiesterase 1 (Homo sapiens) (UniProt Q9NUW8); test: Confirmation Assay for Inhibitors of Tyrosyl-DNA Phosphodiesterase (TDP1) (AID 489007); settings: recombinant human TDP1 enzymatic activity, dose-response; further: potency means the concentration at half of the fitted maximal effect; nearly all actives have a fitted effect of over 40% in size
Method in brief: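 Compounds are preincubated 15 min at room temperature with 1 nM recombinant human Tdp1. The reaction starts on adding 15 nM FITC-phosphotyrosine DNA substrate, runs 5 min, and is detected by AlphaScreen beads after 10 min.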

[17] = Validation screen for small molecules that induce DNA re-replication in SW480 colon adenocarcinoma cells (AID 504364)
Method in brief: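 Image-based qHTS: compounds were incubated with SW480 cells for 48 hr, nuclei stained with Hoechst, and per-nucleus fluorescence intensity scanned to flag cells with excess DNA content.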

[18] = target: Methanococcus maripaludis chaperonin (MmCpn) (UniProt Q6LX38); test: High-Throughput Screening for Modulators of Cytosolic Chaperonin Activity: MmCpn Primary Screen (AID 488978)
Method in brief: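 HTRF readout (320 nm excitation, 590/665 nm emission) of ADP generated by 50 nM MmCpn hydrolysing 30 uM ATP during 10 min at 37C; compound preincubated 5 min RT.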

[19] = Inducers of the Endoplasmic Reticulum Stress Response (ERSR) in human glioma: Validation (AID 504836)
Method in brief: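 Stably transfected U87-MG glioma cells carrying a GRP78-based luciferase sensor; 16 h compound incubation. Luminescence end-point read 10 min after Bright-Glo addition at room temperature.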

[20] = target: ATP-dependent 6-phosphofructokinase (Trypanosoma brucei brucei) (UniProt O15648); test: qHTS Assay to Find Inhibitors of T. brucei phosphofructokinase: hit validation (AID 492961);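 further: luminescence reports ADP formed as PFK phosphorylates fructose-6-phosphate with ATP; series mostly up to about 51 µM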
Method in brief: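 Inhibition of parasite PFK is measured as reduced ADP formation, quantified via luciferase after ATP depletion. Assay used 0.1 mM ATP, 0.5 mM F6P, 1.25 nM enzyme, 45 min incubation.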

D(1A) dopamine receptor (Homo sapiens), sequence (P21728 whole entry, looked up): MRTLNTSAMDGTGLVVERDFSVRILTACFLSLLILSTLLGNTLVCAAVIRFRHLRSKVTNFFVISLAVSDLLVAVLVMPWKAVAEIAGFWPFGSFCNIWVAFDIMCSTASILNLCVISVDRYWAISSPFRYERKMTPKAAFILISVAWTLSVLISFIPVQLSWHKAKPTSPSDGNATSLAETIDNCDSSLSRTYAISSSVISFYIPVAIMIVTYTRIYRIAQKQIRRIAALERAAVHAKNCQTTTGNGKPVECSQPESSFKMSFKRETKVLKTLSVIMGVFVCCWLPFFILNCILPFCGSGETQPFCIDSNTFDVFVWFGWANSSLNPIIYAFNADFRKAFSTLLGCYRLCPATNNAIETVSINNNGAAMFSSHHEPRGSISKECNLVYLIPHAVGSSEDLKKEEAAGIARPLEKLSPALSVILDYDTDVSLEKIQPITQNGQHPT
Thyrotropin-releasing hormone receptor (Homo sapiens), sequence (P34981 whole entry, looked up): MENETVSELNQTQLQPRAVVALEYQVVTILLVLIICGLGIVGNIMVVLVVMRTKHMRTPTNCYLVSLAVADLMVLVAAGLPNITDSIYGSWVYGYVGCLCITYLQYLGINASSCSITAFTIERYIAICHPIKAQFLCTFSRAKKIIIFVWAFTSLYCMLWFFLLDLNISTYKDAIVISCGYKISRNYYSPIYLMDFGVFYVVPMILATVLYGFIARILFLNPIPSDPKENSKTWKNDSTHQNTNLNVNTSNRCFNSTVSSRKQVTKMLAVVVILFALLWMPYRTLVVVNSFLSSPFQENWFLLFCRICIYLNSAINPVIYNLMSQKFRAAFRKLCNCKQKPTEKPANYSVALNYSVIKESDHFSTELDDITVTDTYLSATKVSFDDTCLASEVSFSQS
Transient receptor potential cation channel subfamily V member 1 (Homo sapiens), sequence (Q8NER1 whole entry, looked up): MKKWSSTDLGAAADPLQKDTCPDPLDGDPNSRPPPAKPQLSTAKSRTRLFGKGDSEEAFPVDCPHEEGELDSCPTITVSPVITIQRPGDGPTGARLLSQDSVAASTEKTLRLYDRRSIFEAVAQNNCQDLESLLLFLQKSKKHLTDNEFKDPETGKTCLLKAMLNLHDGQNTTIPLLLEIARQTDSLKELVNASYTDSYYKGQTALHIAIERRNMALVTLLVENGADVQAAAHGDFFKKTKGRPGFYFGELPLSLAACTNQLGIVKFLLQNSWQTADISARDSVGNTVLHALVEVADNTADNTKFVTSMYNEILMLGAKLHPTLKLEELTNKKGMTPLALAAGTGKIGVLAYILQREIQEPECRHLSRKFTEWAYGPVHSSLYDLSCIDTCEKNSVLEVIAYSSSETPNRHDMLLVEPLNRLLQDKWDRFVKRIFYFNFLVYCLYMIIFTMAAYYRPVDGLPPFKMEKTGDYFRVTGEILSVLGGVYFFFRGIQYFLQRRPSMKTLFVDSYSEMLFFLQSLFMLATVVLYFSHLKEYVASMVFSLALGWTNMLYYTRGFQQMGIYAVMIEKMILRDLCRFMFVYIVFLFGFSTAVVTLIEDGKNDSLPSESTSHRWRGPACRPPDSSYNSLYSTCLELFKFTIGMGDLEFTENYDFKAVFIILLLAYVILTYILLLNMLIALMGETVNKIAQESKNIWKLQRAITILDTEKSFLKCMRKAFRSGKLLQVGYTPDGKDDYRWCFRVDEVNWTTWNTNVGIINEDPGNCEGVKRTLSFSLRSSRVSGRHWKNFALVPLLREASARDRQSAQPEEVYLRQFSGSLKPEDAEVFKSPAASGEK
Peptidyl-prolyl cis-trans isomerase NIMA-interacting 1 (Homo sapiens), sequence (Q13526 whole entry, looked up): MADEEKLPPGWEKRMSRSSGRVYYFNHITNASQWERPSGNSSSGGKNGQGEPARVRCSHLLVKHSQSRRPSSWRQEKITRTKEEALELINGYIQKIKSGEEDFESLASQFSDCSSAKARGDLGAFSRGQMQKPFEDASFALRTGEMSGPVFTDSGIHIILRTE
Thyrotropin receptor (Homo sapiens), sequence (P16473 whole entry, looked up): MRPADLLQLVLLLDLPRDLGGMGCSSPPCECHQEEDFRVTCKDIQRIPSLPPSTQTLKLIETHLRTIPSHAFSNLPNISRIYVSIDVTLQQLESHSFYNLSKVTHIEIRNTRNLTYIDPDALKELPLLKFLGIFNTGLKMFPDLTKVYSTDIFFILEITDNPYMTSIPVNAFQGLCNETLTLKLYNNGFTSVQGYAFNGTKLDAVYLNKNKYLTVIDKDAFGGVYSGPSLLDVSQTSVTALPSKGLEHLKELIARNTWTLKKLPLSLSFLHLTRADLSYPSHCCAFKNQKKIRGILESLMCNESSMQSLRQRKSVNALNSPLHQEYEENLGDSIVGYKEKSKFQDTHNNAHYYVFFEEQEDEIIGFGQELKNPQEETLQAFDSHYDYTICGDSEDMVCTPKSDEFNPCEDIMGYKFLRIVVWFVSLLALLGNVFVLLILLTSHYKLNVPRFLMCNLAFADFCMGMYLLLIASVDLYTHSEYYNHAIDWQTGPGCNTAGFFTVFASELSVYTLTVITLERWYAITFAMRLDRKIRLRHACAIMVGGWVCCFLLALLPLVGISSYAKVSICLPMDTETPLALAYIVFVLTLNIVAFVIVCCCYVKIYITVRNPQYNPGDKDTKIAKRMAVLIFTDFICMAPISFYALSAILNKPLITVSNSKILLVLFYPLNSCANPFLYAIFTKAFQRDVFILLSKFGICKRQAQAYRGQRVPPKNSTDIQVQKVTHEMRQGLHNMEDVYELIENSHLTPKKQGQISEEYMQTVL
Chromobox protein homolog 1 (Homo sapiens), sequence (P83916 whole entry, looked up): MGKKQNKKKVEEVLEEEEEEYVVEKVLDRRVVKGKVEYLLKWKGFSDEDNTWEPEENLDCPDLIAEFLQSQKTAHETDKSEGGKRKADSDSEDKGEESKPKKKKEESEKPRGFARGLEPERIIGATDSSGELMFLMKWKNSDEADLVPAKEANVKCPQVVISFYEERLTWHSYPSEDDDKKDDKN
Phosphoglycerate kinase, glycosomal (Trypanosoma brucei brucei), sequence (P07378 whole entry, looked up): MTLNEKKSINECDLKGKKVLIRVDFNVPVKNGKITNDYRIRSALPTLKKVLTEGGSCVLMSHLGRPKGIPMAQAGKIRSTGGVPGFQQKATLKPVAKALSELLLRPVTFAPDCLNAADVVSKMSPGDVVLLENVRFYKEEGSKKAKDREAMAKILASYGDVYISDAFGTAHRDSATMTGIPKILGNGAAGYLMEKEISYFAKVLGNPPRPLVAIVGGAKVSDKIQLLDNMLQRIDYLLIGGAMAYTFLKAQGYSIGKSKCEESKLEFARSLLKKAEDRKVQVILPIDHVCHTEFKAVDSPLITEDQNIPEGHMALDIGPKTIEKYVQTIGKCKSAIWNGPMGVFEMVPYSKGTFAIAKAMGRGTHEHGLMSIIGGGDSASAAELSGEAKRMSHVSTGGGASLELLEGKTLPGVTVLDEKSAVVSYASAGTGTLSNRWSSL
Galactokinase (Homo sapiens), sequence (P51570 whole entry, looked up): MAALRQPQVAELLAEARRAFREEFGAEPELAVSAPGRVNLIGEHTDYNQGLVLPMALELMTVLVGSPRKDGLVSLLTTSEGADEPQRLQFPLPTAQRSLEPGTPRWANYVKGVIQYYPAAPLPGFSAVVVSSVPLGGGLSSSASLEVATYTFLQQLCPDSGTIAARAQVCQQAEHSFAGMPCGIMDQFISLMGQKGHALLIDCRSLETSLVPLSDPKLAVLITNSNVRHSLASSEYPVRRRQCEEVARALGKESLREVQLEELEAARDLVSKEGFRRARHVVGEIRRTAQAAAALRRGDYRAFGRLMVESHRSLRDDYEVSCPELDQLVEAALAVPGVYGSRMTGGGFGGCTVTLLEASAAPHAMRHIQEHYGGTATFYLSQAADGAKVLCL
phosphoglycerate mutase (Leishmania major), sequence (Q4Q090 1-553): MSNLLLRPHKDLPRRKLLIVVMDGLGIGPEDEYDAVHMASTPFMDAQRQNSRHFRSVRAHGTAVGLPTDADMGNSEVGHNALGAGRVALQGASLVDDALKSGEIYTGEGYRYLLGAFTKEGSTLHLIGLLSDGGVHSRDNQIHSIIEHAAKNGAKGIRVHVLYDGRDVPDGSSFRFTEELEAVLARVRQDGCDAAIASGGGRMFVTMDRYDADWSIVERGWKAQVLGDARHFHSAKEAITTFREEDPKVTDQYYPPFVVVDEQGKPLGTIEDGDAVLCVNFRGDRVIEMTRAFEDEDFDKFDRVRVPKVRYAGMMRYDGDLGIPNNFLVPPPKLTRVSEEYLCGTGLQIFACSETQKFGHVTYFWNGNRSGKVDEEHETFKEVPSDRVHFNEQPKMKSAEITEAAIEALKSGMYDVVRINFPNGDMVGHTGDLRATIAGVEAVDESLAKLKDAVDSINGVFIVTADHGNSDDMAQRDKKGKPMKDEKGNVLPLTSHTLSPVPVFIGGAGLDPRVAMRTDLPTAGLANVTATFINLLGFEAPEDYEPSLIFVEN
Methanococcus maripaludis chaperonin (MmCpn), sequence (Q6LX38 1-543): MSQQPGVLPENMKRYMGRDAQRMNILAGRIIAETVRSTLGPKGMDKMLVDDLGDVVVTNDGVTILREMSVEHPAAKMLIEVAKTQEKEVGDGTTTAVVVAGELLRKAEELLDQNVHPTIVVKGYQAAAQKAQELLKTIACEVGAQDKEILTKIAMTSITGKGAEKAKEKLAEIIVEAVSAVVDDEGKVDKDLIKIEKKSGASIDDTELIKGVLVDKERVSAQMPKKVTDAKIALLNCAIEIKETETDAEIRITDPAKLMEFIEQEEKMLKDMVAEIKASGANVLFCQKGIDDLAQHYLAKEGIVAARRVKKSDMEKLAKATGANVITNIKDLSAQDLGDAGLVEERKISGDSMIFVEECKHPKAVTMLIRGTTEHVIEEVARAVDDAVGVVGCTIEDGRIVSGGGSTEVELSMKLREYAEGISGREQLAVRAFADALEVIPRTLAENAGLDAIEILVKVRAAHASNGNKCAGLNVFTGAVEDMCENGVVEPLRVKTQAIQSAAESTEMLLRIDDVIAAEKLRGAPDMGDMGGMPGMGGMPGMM

With `Clc1ccc(N2CC3CCC(C2)N3)nn1` the Potency [1] was “inactive”, the outcome [2] was “inactive” and the outcome [3] was “inactive”. For the same compound, the Potency [4] was “inactive”, the Potency [5] was “inactive” and the Potency [6] was “inactive”. For the same compound, the Potency [7] was “inactive”, the Potency [8] was “inactive” and the activation [9] was 1.19% (inactive). For the same compound, the Potency [10] was “inactive”, the viability change [10] was 4.91% and the outcome [11] was “inactive”. For the same compound, the outcome [12] was “inactive”, the Potency [13] was “inactive” and the Potency [14] was “inactive”. The Potency [15] was “inactive”.
For `NC(Cc1cc(O)c(O)cc1O)C(=O)O` (stereo not given), the Potency [1] was 0.316 µM (active), the outcome [2] was “inactive” and the Potency [4] was “inactive”. The Potency [5] was “inactive”, the Potency [6] was “inactive” and the Potency [16] was 4.47 µM (active). For the same compound, the Potency [7] was “inactive”, the Potency [8] was “inactive” and the activation [9] was 1.06% (inactive). The Potency [10] was “inactive”, the viability change [10] was -20.4% and the outcome [11] was “inactive”. For the same compound, the outcome [12] was “inactive”, the Potency [17] was “inactive” and the Potency [13] was 1.69 µM (active). The Potency [14] was 0.338 µM (active) and the Potency [15] was “inactive”.
In the case of `Cc1cc([C@@H]2CCCN2C)on1`, the Potency [1] is reported as “inactive”, the outcome [18] is reported as “inactive” and the Potency [4] is reported as “inactive”. For the same compound, the Potency [5] was “inactive”, the Potency [6] was “inactive” and the Potency [7] was “inactive”. The Potency [8] was “inactive”, the Potency [10] was “inactive” and the viability change [10] was 4.53%. The outcome [11] was “inactive”, the Potency [13] was “inactive” and the Potency [14] was “inactive”. For the same compound, the Potency [15] was “inactive” and the outcome [19] was “inactive”.
For `CC(C)NP(=O)(NC(C)C)OP(=O)(NC(C)C)NC(C)C`, the Potency [1] was “inactive”, the outcome [2] was “inactive” and the outcome [3] was “inactive”. For the same compound, the Potency [4] was “inactive”, the Potency [5] was “inactive” and the Potency [6] was “inactive”. The Potency [7] was “inactive”, the Potency [8] was “inactive” and the activation [9] was -2.75% (inactive). The Potency [10] was “inactive”, the viability change [10] was 0.686% and the outcome [11] was “inactive”. The outcome [12] was “inactive”, the Potency [13] was “inactive” and the Potency [14] was “inactive”. The Potency [15] was “inactive” and the outcome [19] was “inactive”.
In the case of `CCOC(=O)c1ncn2c1[C@@H]1CCCN1C(=O)c1cc(OC)ccc1-2`, the Potency [1] is reported as “inactive”, the outcome [18] is reported as “inactive” and the outcome [2] is reported as “inactive”. The Potency [4] was “inactive”, the Potency [5] was “inactive” and the Potency [6] was “inactive”. For the same compound, the Potency [7] was “inactive”, the Potency [8] was “inactive” and the activation [9] was -0.25% (inactive). For the same compound, the Potency [10] was “inactive”, the viability change [10] was -9.51% and the outcome [11] was “inactive”. For the same compound, the outcome [12] was “inactive”, the Potency [17] was “inactive” and the Potency [13] was “inactive”. The Potency [14] was “inactive”, the Potency [15] was “inactive” and the outcome [19] was “inactive”.
In the case of `CN(N=O)c1cc(O)ccc1O`, the Potency [1] is reported as 50.1 µM (active), the outcome [18] is reported as “inactive” and the outcome [2] is reported as “inactive”. For the same compound, the Potency [4] was “inactive”, the Potency [5] was “inactive” and the Potency [6] was “inactive”. The Potency [7] was “inactive”, the Potency [8] was “inactive” and the activation [9] was -2.69% (inactive). For the same compound, the outcome [11] was “inactive”, the outcome [12] was “inactive” and the Potency [13] was “inactive”. The Potency [15] was “inactive” and the outcome [19] was “inactive”.
With `CCCN1CCc2cccc3c2[C@H]1Cc1ccc(O)c(O)c1-3` the Potency [1] was 70.8 µM (active), the outcome [18] was “inactive” and the Potency [5] was “inactive”. For the same compound, the Potency [7] was “inactive”, the Potency [8] was “inactive” and the Potency [10] was “inactive”. For the same compound, the viability change [10] was 0.172%, the outcome [11] was “inactive” and the Potency [13] was “inactive”. The Potency [14] was “inactive”, the Potency [15] was “inactive” and the outcome [19] was “inactive”.
In the case of `C[N+]1(C)C2CCC1CC(OC(=O)c1c[nH]c3ccccc13)C2` (stereo not given), the Potency [1] is reported as “inactive”, the outcome [2] is reported as “inactive” and the outcome [3] is reported as “inactive”. The Potency [4] was “inactive”, the Potency [5] was “inactive” and the Potency [6] was “inactive”. The Potency [20] was “inactive”, the Potency [7] was “inactive” and the Potency [8] was “inactive”. For the same compound, the activation [9] was 0.188% (inactive), the Potency [10] was “inactive” and the viability change [10] was 2.15%. For the same compound, the outcome [11] was “inactive”, the outcome [12] was “inactive” and the Potency [13] was “inactive”. For the same compound, the Potency [14] was “inactive” and the Potency [15] was “inactive”.
